Compound activity: PubChem, National Center for Advancing Translational Sciences (NCATS)
KDM5B inh: inhibitors of human KDM5B histone demethylase | Q9UGL1 | KDM5B demethylase, FDH-coupled NADH fluorescence (FDH is formaldehyde dehydrogenase) | Potency, µM (highest dose often 57.7 µM), most hits filed as inhibitors | 2.6% of 220,000 active | AID 1347165; active = well fitted inhibition curve with a large enough effect; note: nearly all actives have a fitted effect of over 70% in size
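Compound dilutions met 200 nM (final) KDM5BΔAP for 10 min at room temperature before substrate addition. The substrate mix held 12.5 µM H3K4me3 with cofactors 25 µM α-ketoglutarate and 50 µM Fe²⁺. NADH signal gain over 30 min defined activity.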
Large screens that a line does not name were inactive; ! = not confirmed by another sample. This excerpt belongs to a sample that is enriched for hits.

COc1ccc(N2CC(c3noc(-c4cccc(F)c4)n3)CC2=O)cc1 (centres undefined)	none
COc1cc(NC(=O)Nc2ccc(F)cc2F)c(OC)cc1Cl	none
Cc1ccc(C(=O)COC(=O)c2ccc(O)cc2)s1	none
COc1cc(CNC(=O)Cc2ccsc2)ccn1	none
CCc1ccc2[nH]c(C)c(CC(=O)NCc3ccc(C)o3)c2c1	none
CC(C)c1cccc(NC(=O)c2ccc(Cn3ccn4nc5c(c4c3=O)CCCC5)cc2)c1	KDM5B inh 22µM
Cc1ccccc1CNC(=O)CCc1ccnc(N2CCOCC2)c1	KDM5B inh 22.4µM
COc1cc(NC2c3ccccc3C(=O)N2c2cccnc2)cc(OC)c1OC (centres undefined)	none
O=C(O)C1(Cc2ccccc2F)CCCN(c2ncccn2)C1 (centres undefined)	none
COc1ccc2nc([C@H]3CCN(C4CCCCC4)C3)[nH]c2c1	KDM5B inh 28µM
NCc1cccc(-c2cccnc2)c1	none
CN(CC(=O)Nc1ccc2c(c1)OC1(CCCC1)O2)S(=O)(=O)c1cccs1	none
COc1cc(C2CC(=O)Nc3c(-c4ccc(C)cc4)csc32)ccc1OCC(N)=O (centres undefined)	none
COc1ccc(NC(=O)CNC(=O)Cc2ccccc2)cc1	none
COc1cccc(Nc2nc3ccccc3nc2NS(=O)(=O)c2ccc(Cl)cc2)c1	none
O=C(C1CCOCC1)N1CC(Oc2cccc(-c3nc(-c4ccccc4)no3)c2)C1	none
COC(=O)CNC(=O)c1nc(-c2ccc(F)cc2)c2ccccn12	KDM5B inh 40µM
CCOC(=O)c1ccc(-c2ccc(/C=C(/C#N)C(=O)N3CCOCC3)o2)cc1	none
COc1ccc(N(Cc2cc3cc(OC)ccc3[nH]c2=O)C(=O)c2cccc(Cl)c2)cc1	none
CC(C)NC(=O)Nc1cccc(-c2noc(-c3cccs3)n2)c1	none
CCc1ccccc1/C=C/C(=O)O	none
Cc1noc(-c2nc(-c3ccccc3C)no2)n1	none
CC(C)(C)CC(=O)Nc1ccc([C@@H](O)[C@H]2COCC(=O)N2Cc2ccccc2F)cc1	none
N#C/C(=C/c1ccc(F)c(F)c1)C(=O)Nc1ccc(Oc2ccc(NC(=O)/C(C#N)=C\c3ccc(F)c(F)c3)cc2)cc1	none
O=C1CCCN1c1cccc(-c2csc(-c3ccsc3)n2)c1	none
Cc1ccc(-c2noc([C@@H]3Cc4nc[nH]c4CN3Cc3ccc(C(=O)O)cc3)n2)cc1	KDM5B inh 35.5µM
COc1ccc(-c2ccc3c(c2)C(=O)N2CC[C@H](n4nnc(C(N)=O)c4C(N)=O)C[C@H]2C(=O)N3)c(OC)c1	none
COC[C@@H]1CN(c2ncccn2)C[C@H]1C(=O)N(C)Cc1cn(C)nc1C	KDM5B inh 14µM
NC(=O)c1ccccc1NC(=O)C(=O)c1c[nH]c2ccccc12	none
COCCNC(=O)C(C)(C)Oc1nn(Cc2cccc(Cl)c2)c2ccccc12	none
Cn1nc(C(=O)Oc2cc(Cl)ccc2Cl)c2ccccc2c1=O	none
COc1ccc(-c2cc(-c3ccccc3O)cn3cncc23)cc1	KDM5B inh 3.55µM
COc1cccc(-c2ccc(CN3CCCC(c4nc5ccc(C)cc5c(=O)[nH]4)C3)cc2)c1 (centres undefined)	KDM5B inh 35µM!
CCc1cc2c(=O)c(-c3cnn(-c4ccccc4)c3)c(C(F)(F)F)oc2cc1O	none
O=C(CCC(F)(F)F)N1CCC(Oc2cnc3c(ccn3-c3cncnc3)c2)CC1	none
O=c1cc(N2CCOCC2)oc2c(-c3cccc(F)c3)nccc12	KDM5B inh 39.8µM
Cn1ncc(N2CCC(CNC(=O)c3cn4cccnc4n3)C2)cc1=O (centres undefined)	KDM5B inh 28µM
O=C(Nc1ccccc1)O[C@@H]1CO[C@H]2[C@@H]1OC[C@@H]2NC(=O)C1CCCCC1	none
CC(C(=O)Nc1ccc2[nH]c(=O)[nH]c2c1)N(C)Cc1cccc(Cl)c1Cl (centres undefined)	none
COc1ccc(NC(=O)CCc2cc3cc(C)ccc3[nH]c2=O)c(OC)c1	none
CSc1ncc(C(=O)NCc2ccccc2)c(N)n1	none
N#CC1=C(N)OC2=C(C(=O)CC(c3ccccc3)C2)C1c1ccc(Cl)cc1Cl (centres undefined)	none
Cc1ccc(S(=O)(=O)N(CC(=O)NCc2ccncc2)c2ccc(C)c(Cl)c2)cc1	none
N#Cc1ccccc1-c1ccc(C=O)o1	none
CC1CCCCC1NC(=O)c1ccc(C#N)cc1 (centres undefined)	none
N#Cc1cccc(NC(=O)CCC(=O)c2ccc3c(c2)CCC3)c1	none
COc1ccc(NC(=O)CCS(=O)(=O)c2ccc3c(c2)OCCO3)cc1Cl	none
CCc1ccc(C(=O)c2cnc3cc(OC)c(OC)cc3c2N2CCOCC2)cc1	none
Cc1nc2n(c1C(=O)NCCc1ccccc1)CCC(Nc1ccc(F)cc1)C2 (centres undefined)	none
NC(=S)N/N=C/c1ccccc1Cl	none
Cc1ccccc1NC(=O)CCNc1c(-c2ccc(F)cc2)nc2cnccn12	KDM5B inh 25µM
Fc1ccccc1CSc1nnc(-c2c[nH]c3ccccc23)n1C1CC1	none
CCN1CCN(CCN2CC3(CCN(C(=O)[C@H](C)NC)CC3)OC2=O)CC1	none
Cc1ccc(C(=O)Nc2c(-c3ccccc3)nc3ccccn23)cc1	none
CC(C)c1cccc(C(C)C)c1NC(=O)c1ccccc1Sc1ccccc1C#N	none
O=C(Cc1ccsc1)NCc1ccccc1	none
